According to PubChem BioAssay (Tox21):
Inconclusive results are not listed. Unmarked numbers belong to inactive results. The source made the active and inactive calls. The call rests on the fitted dose curve; in most records, active means well fitted cell-killing curve with a large enough effect in the repeat runs; inconclusive means weak or mixed curves, or effect the other way; inactive means flat fitted curve, though single readings scatter.

assay: qHTS RealTime-Glo MT Cell Viability Assay in HEK293 cells - 24 hour (AID 1224886); conditions: RealTime-Glo luminescence; series mostly up to 76.8 µM; activity change, negative = cytotoxicity: at the top concentration; further: nearly all actives have a fitted effect of over 50% in size; on activity change, negative = cytotoxicity: top concentration of the series differs between compounds
Excerpt: National Center for Advancing Translational Sciences [NCATS]
NIH Chemical Genomics Center [NCGC]
U.S. Environmental Protection Agency [EPA]
National Institutes of Environmental Health Sciences [NIEHS]
National Toxicology Program [NTP]
U.S. Food and Drug Administration [FDA]
Measure of cell viability is critical in the cell-base assay. Analysis of cell viability is necessary for the characterization of cell responses to cytotoxic drugs and environmental stress. A RealTime-Glo MT Cell Viability Assay to monitor cell viability in real time of continues cell culture during 40 hours of compound treatment was used to screen Tox21 10K library compounds in Hek293 cells. The RealTime-Glo MT Cell Viability Assay is a nonlytic, homogeneous, bioluminescent method to measure cell viability in real time using a simple, plate-based method. The assay involves adding NanoLuc luciferase and a cell-permeant prosubstrate to cells in culture. Viable cells reduce the proprietary prosubstrate to generate a substrate for NanoLuc luciferase. This substrate diffuses from cells into the surrounding culture medium, where it is rapidly used by the NanoLuc Enzyme to produce a luminescent signal. The signal correlates with the number of viable cells, making the assay well suited for cytotoxicity studies.
Tox21 Assay Protocol Summary:
The mixture of Hek293 cell suspension and reagents were dispensed at 600cells/6 ul/well in 1536-well tissue culture treated black solid bottom plates using a Multidrop dispenser. After the assay plates were incubated at a 37 C/5% CO2 incubator for 5 hours, 23 nL of compounds dissolved in DMSO, positive and negative controls was transferred to the assay plate by a pintool work station. The plates were incubated at 37 C for 40 hours. The luminescence intensity were measured at 0h, 8h, 16h, 24h, 32h and 40h time points using ViewLux plate reader during compound treatment.
On the % scale 0 is the no-effect control and ±100 the full control effect; potency means the concentration at half of the fitted maximal effect.

Structure (SMILES)	activity change, negative = cytotoxicity	Potency
Nc1ccc(S(=O)(=O)NCc2ccccc2)cc1	-0.77% [at 35.3 µM]	
CCCCCCCCCCCCCCCC(=O)OCC	2.18%	
CC1=C2[C@@H]([C@H](C)CC[C@H]2/C=C(\C)C(=O)O)[C@H](O)C1	-0.948%	
Nc1ccn([C@H]2CS[C@@H](CO)O2)c(=O)n1	-2.96%	
CC(C)(C)C(O)/C=C/c1ccc2c(c1)OCO2 (stereo not given)	-1.67% [at 35.3 µM]	
Cc1cccc2sc(N)nc12	22.4%	
C[C@@H]1[C@H](O)[C@@H](C)/C=C/C=C\C=C\C=C\C=C\C=C\C=C\[C@H](O[C@@H]2O[C@H](C)[C@@H](O)[C@H](N)[C@@H]2O)C[C@@H]2O[C@](O)(C[C@@H](O)C[C@@H](O)[C@H](O)CC[C@@H](O)C[C@@H](O)CC(=O)O[C@H]1C)C[C@H](O)[C@H]2C(=O)O (stereo in doubt)	2.12%	
CC/C=C\C/C=C\C/C=C\CCCCCCCC(=O)OCC	-11%	
CCCC(=O)OC(=O)CCC	27.6%	
CCCCCCOC(=O)CCCCC	3.17%	
CC(C(=O)O)c1ccc(C(=O)c2cccs2)cc1 (stereo not given)	1.17% [at 35.3 µM]	
FC(F)(F)C(F)(F)C(F)(F)C(F)(F)CCI	-8.27% [at 35.3 µM]	
CC(C)(C)CCCCCCOC(=O)c1ccccc1C(=O)OCCCCCCC(C)(C)C	2.47%	
CCCCC(CC)COS(=O)(=O)O (stereo not given)	-1.18%	
COc1ccc(CCN(C)CCCN2CCc3cc(OC)c(OC)cc3CC2=O)cc1OC	8.09% [at 35.3 µM]	
C=C(C)c1ccccc1	-1.18%	
CC(=O)OCC(=O)[C@@]1(OC(C)=O)[C@@H](C)C[C@H]2[C@@H]3C[C@H](F)C4=CC(=O)C=C[C@]4(C)[C@@]3(F)[C@@H](O)C[C@@]21C	-19.1% [at 35.3 µM]	
CCCCCCCC/C=C\CCCCCCCC(=O)OCCO	-10.2%	
Cc1ccc(N(CC2=NCCN2)c2cccc(O)c2)cc1	-17.9% [at 35.3 µM]	
CC(C)(O)CCc1ccccc1	-13.2%	

Structure (SMILES)	activity change, negative = cytotoxicity	Potency
CC(C)COC(=O)COc1cc(Cl)c(Cl)cc1Cl	-15.1%	
CC(=O)NCCO	11.8%	
CCC(CO)(CO)CO	3.5%	
Oc1ccc2c(c1)Cc1ccccc1-2		19.5 µM (active)
CC(C)(C)NCC(O)COc1cccc2c1C[C@H](O)[C@H](O)C2 (stereo not given in full)	3.58% [at 35.3 µM]	
O=C(NC(Cc1cc(=O)[nH]c2ccccc12)C(=O)O)c1ccc(Cl)cc1 (stereo not given)	5.96% [at 35.3 µM]	
N[C@@H](Cc1cc(I)c(O)c(I)c1)C(=O)O	8.51% [at 35.3 µM]	
CCOC(=O)Oc1ccc(CCNC(=O)[C@H](CCSC)NC(C)=O)cc1OC(=O)OCC	12.6% [at 35.3 µM]	
CC(C)Cc1ccc(CC(=O)O)cc1	5.03% [at 35.3 µM]	
CC(C)OC(=O)c1ccccc1C(=O)OC(C)C	-10.2%	
CC12CC3CC(C)(C1)CC(N)(C3)C2	-1.36% [at 35.3 µM]	
COC(=O)CC(C(C)=O)C(=O)OC (stereo not given)	8.39%	
Cc1cccc(C)c1NC(=O)c1cc(S(N)(=O)=O)c(Cl)cc1O	-0.963% [at 35.3 µM]	
c1ccc2sc(SSc3nc4ccccc4s3)nc2c1	4.46% [at 15.8 µM]	
CCCCCCCC(=O)OCCCCCC		3.89 µM (active)
CC(=O)Oc1cccc(O)c1	4.28% [at 35.3 µM]	
CCN(CC)CCNC(=O)c1cc(Cl)c(N)cc1OC	-7.94% [at 35.3 µM]	
CN1C(CSCC(F)(F)F)Nc2cc(Cl)c(S(N)(=O)=O)cc2S1(=O)=O (stereo not given)		16.9 µM (active)
CC1CCCC(=O)C1=O (stereo not given)	5.98%	
CC(C)C(=O)OCCOc1ccccc1	-1.19%	
